# For some of these results: Results with a measured potency or affinity are listed apart.
# What was measured:
# Design in all cases: scale not given: direction of the effect not stated beside the values
# [1] = molecular target: Protein translocase subunit SecA (Escherichia coli (strain K12)) (UniProt P10408); experiment: Assay to Identify E. coli SecA ATPase Inhibitors; type: functional; conditions: 30 µM
# [2] = molecular target: T1, Ubiquitin-activating enzyme e1, putative (Leishmania donovani (strain BPK282A1)) (UniProt E9BSI1); experiment: Leishmania donovani Ubiquitin Activating Enzyme (LdE1); type: functional; conditions: 30 µM
# T1 sequence (whole entry): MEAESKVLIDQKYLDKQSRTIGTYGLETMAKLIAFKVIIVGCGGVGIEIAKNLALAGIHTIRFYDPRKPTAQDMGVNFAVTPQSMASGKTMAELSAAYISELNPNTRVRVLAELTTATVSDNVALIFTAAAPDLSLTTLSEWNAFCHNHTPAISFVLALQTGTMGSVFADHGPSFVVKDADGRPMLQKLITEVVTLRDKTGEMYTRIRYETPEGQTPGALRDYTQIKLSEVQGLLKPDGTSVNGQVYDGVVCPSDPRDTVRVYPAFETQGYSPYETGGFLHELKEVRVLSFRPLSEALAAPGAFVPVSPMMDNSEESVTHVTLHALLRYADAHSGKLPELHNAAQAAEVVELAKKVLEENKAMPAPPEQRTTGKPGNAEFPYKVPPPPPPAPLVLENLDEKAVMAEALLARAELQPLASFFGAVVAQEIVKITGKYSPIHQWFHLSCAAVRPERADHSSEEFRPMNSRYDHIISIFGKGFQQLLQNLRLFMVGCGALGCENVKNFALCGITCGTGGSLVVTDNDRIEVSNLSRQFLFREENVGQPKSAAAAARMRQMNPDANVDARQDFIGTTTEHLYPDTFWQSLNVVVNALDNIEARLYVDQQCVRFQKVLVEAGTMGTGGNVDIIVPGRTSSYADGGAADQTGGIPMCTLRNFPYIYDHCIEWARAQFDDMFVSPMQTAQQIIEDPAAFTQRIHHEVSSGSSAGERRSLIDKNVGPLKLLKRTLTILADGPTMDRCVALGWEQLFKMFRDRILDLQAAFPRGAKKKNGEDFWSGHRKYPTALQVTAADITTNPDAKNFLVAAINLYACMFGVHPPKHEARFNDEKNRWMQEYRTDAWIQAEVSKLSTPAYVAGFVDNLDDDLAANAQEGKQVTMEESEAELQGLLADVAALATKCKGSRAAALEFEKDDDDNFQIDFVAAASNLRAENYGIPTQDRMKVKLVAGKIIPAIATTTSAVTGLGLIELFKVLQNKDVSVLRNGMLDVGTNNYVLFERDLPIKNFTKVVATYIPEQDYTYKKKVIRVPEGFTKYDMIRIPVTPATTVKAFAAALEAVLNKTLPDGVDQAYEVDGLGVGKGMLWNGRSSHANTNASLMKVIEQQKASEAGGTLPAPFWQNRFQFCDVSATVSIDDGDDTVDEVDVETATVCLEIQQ
# [3] = molecular target: AMP-activated protein kinase, AMPK (Homo sapiens) (UniProt P54646+O43741+P54619+Q9UGJ0+Q9Y478+Q13131+Q9UGI9); experiment: AMP-dependent Kinase enzyme assay. An in vitro enzyme assay that detects ADP turnover that is directly proportional to AMPK activity. This uses naive AMPK that is activated during the assay with MK-8722; type: functional; conditions: 30 µM
# [4] = molecular target: Sialic acid-binding Ig-like lectin 9 (Homo sapiens) (UniProt Q9Y336); experiment: Hs-Siglec9 ALPHAscreen SOP 20170721; conditions: 10 µM
# Trypanosoma cruzi = experiment: Trypanosoma cruzi phosphomannomutase and mannose-1-phosphate guanylyltransferase assay; type: functional; conditions: 10 µM
# [5] = molecular target: T2, Arginase-2, mitochondrial (Homo sapiens) (UniProt P78540); experiment: in vitro enzyme assay to detect the production of urea directly proportional to the activity of Arginase II; type: functional; conditions: 33.3 µM; note: in the data most compounds retested in dose-response had high values
# T2 sequence (whole entry): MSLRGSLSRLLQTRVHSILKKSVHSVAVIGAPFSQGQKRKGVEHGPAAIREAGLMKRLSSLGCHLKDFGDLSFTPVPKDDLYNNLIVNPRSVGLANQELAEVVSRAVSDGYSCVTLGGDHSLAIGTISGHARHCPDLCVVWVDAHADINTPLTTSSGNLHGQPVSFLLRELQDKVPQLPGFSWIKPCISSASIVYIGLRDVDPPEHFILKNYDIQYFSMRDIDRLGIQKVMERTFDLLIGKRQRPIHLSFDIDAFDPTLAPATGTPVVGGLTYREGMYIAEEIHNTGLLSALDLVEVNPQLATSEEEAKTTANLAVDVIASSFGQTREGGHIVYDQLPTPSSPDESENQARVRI
# [6] = molecular target: T3, Proteasome subunit beta (Trypanosoma cruzi) (UniProt O96673); experiment: Trypanosoma cruzi proteasome chymotrypsin-like activity (TcProtChymo) assay.; note: in the data most compounds retested in dose-response had high values; type: functional; conditions: 9.37 µM
# T3 sequence (whole entry): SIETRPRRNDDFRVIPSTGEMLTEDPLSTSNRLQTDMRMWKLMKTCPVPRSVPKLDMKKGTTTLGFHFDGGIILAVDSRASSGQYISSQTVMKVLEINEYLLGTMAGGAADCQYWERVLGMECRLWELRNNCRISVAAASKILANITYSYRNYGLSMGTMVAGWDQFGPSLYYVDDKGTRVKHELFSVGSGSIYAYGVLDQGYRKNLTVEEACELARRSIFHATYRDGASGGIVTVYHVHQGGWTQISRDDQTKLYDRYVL
# Homo sapiens = organism: Homo sapiens; experiment: To identify inhibition of the IFN signalling (Jak-Stat) pathway via expression of an eGFP reporter gene under the control of an IFN-stimulated response element (ISRE) containing MxA promoter.; type: functional; conditions: 30 µM
# [7] = molecular target: T4, Tyrosyl-tRNA synthetase, putative (Trypanosoma cruzi (strain CL Brener)) (UniProt Q4DSP6); experiment: Trypanosoma cruzi tyrosyl tRNA synthetase (TcYRS) _High Tyrosine SOP; type: functional; conditions: 30 µM; note: in the data most compounds retested in dose-response had high values
# T4 sequence (whole entry): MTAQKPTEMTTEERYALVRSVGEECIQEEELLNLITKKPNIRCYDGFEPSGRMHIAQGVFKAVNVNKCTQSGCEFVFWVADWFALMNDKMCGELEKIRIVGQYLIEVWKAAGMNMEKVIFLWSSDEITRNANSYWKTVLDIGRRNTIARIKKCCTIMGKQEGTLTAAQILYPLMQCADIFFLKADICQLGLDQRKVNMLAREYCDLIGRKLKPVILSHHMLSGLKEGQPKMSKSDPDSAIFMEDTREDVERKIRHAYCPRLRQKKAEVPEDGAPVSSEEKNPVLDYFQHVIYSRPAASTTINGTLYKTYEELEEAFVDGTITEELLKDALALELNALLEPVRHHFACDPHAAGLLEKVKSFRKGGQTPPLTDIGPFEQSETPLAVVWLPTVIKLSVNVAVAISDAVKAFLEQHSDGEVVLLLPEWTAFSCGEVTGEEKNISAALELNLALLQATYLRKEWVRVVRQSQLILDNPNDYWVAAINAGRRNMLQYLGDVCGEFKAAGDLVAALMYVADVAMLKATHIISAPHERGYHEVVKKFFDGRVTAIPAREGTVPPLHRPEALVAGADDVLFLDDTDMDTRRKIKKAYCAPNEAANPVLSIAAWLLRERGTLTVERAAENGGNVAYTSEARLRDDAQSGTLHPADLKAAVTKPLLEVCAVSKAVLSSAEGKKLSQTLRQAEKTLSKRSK
# [8] = molecular target: T4, Tyrosyl-tRNA synthetase, putative (Trypanosoma cruzi (strain CL Brener)); experiment: Trypanosoma cruzi tyrosyl tRNA synthetase (TcYRS) SOP; type: functional; conditions: 30 µM
# [9] = molecular target: Chromo domain-containing protein 1 (Saccharomyces cerevisiae (strain ATCC 204508 / S288c) (Baker's yeast)) (UniProt P32657); experiment: ScCHD-1 Enzyme Inhibition Assay; type: functional; conditions: 30 µM; note: in the data most compounds retested in dose-response had high values
# Chain of Chromo domain-containing protein 1 (Saccharomyces cerevisiae (strain ATCC 204508 / S288c) (Baker's yeast)) (P32657 whole entry, the tested form may be a part): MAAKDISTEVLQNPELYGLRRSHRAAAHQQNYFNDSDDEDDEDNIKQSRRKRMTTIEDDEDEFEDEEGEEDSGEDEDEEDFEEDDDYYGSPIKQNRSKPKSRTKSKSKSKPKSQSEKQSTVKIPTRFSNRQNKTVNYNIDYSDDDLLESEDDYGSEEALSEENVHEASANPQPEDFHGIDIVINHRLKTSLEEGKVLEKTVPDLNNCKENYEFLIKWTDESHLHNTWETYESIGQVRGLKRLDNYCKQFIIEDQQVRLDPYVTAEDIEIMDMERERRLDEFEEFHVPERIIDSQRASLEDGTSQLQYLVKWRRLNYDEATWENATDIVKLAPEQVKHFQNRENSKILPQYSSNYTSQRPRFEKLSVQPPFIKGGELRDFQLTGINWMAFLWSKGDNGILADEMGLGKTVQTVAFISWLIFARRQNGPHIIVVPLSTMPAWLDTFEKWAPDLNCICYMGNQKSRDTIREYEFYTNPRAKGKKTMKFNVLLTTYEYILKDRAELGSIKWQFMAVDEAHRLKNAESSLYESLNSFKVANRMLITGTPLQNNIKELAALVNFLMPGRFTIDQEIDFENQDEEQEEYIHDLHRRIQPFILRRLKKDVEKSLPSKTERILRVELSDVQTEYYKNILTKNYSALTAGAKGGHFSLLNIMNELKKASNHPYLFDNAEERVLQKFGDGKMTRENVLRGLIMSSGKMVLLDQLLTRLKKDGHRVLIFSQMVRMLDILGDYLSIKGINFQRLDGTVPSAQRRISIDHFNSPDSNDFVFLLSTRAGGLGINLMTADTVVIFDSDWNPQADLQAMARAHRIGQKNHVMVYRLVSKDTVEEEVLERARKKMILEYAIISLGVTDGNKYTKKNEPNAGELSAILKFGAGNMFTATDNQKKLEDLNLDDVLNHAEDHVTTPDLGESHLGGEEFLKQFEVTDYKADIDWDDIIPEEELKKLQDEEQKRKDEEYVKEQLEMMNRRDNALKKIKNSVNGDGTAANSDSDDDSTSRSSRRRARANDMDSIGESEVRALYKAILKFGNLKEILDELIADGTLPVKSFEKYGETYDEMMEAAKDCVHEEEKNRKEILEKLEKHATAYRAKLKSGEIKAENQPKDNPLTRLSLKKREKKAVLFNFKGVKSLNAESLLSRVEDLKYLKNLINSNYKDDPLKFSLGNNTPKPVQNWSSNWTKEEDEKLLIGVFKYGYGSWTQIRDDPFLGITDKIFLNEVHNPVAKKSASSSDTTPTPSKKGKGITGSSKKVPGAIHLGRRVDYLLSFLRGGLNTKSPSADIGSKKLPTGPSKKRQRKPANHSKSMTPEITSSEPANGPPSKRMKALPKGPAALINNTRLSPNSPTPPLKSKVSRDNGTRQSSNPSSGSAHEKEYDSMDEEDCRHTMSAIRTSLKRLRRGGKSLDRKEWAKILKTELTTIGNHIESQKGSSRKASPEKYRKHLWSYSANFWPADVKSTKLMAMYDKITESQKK
# Chain of Sialic acid-binding Ig-like lectin 9 (Homo sapiens) (Q9Y336 whole entry): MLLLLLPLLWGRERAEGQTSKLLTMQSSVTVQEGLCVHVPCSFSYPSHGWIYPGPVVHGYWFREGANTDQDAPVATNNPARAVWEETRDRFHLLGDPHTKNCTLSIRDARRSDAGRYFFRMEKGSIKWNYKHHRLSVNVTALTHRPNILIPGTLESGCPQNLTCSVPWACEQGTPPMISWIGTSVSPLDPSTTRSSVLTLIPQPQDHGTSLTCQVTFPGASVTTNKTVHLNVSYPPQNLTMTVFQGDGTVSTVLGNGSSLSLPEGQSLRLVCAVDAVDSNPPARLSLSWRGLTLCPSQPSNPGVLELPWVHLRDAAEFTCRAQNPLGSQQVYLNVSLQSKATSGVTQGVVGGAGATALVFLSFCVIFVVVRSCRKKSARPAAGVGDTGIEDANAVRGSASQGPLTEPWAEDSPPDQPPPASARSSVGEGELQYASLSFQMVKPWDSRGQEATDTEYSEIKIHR
# Chain of Protein translocase subunit SecA (Escherichia coli (strain K12)) (P10408 whole entry): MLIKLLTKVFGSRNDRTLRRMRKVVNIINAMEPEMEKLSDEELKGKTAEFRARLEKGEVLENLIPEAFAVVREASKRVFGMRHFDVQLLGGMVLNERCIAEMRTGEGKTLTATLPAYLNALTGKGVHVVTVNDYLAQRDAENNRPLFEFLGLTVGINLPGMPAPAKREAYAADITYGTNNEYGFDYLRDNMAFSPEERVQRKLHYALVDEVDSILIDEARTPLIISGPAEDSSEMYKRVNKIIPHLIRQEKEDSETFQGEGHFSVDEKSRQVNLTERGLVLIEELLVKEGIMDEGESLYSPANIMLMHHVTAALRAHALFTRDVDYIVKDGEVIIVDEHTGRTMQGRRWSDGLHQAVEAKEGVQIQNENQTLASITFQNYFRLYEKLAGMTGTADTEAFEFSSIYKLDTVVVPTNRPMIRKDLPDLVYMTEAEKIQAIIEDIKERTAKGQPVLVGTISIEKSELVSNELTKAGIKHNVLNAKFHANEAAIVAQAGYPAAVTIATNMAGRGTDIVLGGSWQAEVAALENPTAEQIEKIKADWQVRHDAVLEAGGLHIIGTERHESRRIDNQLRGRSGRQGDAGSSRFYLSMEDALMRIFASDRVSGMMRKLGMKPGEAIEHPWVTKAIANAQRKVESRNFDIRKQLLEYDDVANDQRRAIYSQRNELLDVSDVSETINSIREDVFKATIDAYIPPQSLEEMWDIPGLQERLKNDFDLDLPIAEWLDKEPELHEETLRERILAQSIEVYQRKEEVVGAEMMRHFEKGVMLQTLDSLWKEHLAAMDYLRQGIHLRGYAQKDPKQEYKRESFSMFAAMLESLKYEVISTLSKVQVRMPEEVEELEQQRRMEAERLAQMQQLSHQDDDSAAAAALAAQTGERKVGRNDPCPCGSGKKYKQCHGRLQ
SMILES,Percent Effect [1],Percent Effect [2],Percent Effect [3],Percent Effect [4],Percent Effect (Trypanosoma cruzi),Percent Effect [5],Percent Effect [6],Percent Effect (Homo sapiens),Percent Effect [7],Percent Effect [8],Percent Effect [9]
Cc1ccc2c(ccn2CC(=O)NC[C@@H]2CCCN3CCCC[C@H]23)c1,-5.2%,28%,-5.58%,4.06%,5.5%,-6.16%,16.3%,-4.16%,4.23%,12.8%,-11.5%
CN(C)C(=O)CC1CC2(CCNCC2)c2cc(F)ccc21 (stereo not drawn),-1.58%,-5.41%,8.49%,-3.96%,-6.35%,-2.23%,21%,-0.894%,-2.16%,0%,1.02%
CC(NCc1ccc(Cl)o1)c1nnc2n1CCCC2 (stereo not drawn),-1.28%,13.5%,2.81%,2.02%,0.195%,11.2%,15%,24.2%,6.93%,18.3%,1.09%
CCCS(=O)(=O)N1CCO[C@H]2[C@H](OCc3ccccn3)CC[C@@H]21,-9.04%,8.11%,-5.79%,-1.28%,-0.977%,5%,10.1%,5.42%,10.9%,15.8%,-2.32%
COc1ccc(CN2CCC(O)CC2)c(OC)c1,-2.06%,0%,-1.5%,2.82%,1.93%,-1.91%,4.83%,13.4%,2.65%,9.76%,-0.716%
Cc1cc(CN(C)C(=O)c2cccc(N3CCCC3=O)c2)no1,-1.16%,20.2%,-7.29%,-9%,-4.25%,-0.76%,12.2%,13.3%,3.45%,16.5%,-4.16%
Cc1ncccc1OC1(C(=O)NCCCN2CCOCC2)CCNCC1,-0.6%,5.41%,-5.62%,-0.0436%,-5.02%,1.43%,11.2%,11%,6.88%,9.76%,-2.8%
COC(=O)c1ccc2ccn(CC3CCCO3)c(=O)c2c1 (stereo not drawn),-0.0971%,5.48%,-14.6%,5.25%,0.979%,12.3%,16.3%,6.29%,4.3%,10%,78.9%
